Laboratory results reported in PubChem BioAssay (NCI).
About 79,000 compounds went through this panel and 15% of them were active in at least one assay; those are over-represented in the sample as a whole. Calls of active or inactive are those of the source. Rule as the data show it: active = growth inhibition above about 70%; inactive = the rest.

Tests used:
[1] = NCI Yeast Anticancer Drug Screen. Data for the rad52 strain (AID 147);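 also: 0% = growth of vehicle-treated control cultures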; settings: S. cerevisiae rad52 mutant growth inhibition, stronger effect = higher value
How it was run: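 Inhibition of yeast growth, referenced to vehicle controls, was the measured output for a strain with defective DNA damage repair.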

[2] = NCI Yeast Anticancer Drug Screen. Data for the wt1 strain (AID 149);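 also: 0% = growth of vehicle-treated wt1 cultures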; settings: S. cerevisiae wt1 strain (SPY 50644) growth inhibition, stronger effect = higher value
How it was run: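 Readout: yeast growth inhibition, normalised to vehicle controls, in the wt1 strain exposed to test compounds.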

[3] = NCI Yeast Anticancer Drug Screen. Data for the rad50EPP+ strain (AID 151);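 also: 0% = growth of vehicle-treated control cultures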; settings: S. cerevisiae rad50 mutant strain, stronger effect = higher value
How it was run: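 Genetically defined yeast (rad50EPP+, DNA damage repair alteration) is grown with compound, and inhibition of growth is expressed relative to vehicle-treated controls.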

[4] = NCI Yeast Anticancer Drug Screen. Data for the mgt1 strain (AID 153); settings: S. cerevisiae mgt1 mutant growth inhibition, stronger effect = higher value
How it was run: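 In the mgt1 strain, test compounds were added and growth inhibition was determined relative to vehicle-treated controls.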

[5] = NCI Yeast Anticancer Drug Screen. Data for the rad50 strain (AID 155);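 also: 0% = growth of vehicle-only cultures of the same strain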; settings: S. cerevisiae rad50 strain growth inhibition, stronger effect = higher value
How it was run: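 Compounds were tested on a yeast strain with an engineered DNA damage repair alteration; the reported value is growth inhibition normalised to vehicle treatment.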

[6] = NCI Yeast Anticancer Drug Screen. Data for the mec2-1 strain (AID 157); settings: S. cerevisiae mec2-1 strain, stronger effect = higher value
How it was run: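 Each compound was tested on mec2-1 yeast, a strain altered in DNA damage repair or cell cycle control. Growth inhibition is reported relative to vehicle.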

[7] = NCI Yeast Anticancer Drug Screen. Data for the rad14 strain (AID 159);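 also: 0% = growth of vehicle-treated control cultures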; settings: S. cerevisiae rad14 strain growth inhibition, stronger effect = higher value
How it was run: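 Compound-treated yeast with a defined DNA-repair lesion; growth inhibition normalised to vehicle-treated cultures.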

[8] = NCI Yeast Anticancer Drug Screen. Data for the sgs1 mgt1 strain (AID 161);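 also: 0% = growth of cultures given vehicle only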; settings: S. cerevisiae sgs1 mgt1 strain, stronger effect = higher value
How it was run: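 Read-out: growth inhibition vs vehicle controls. Cells: mutant yeast strain deficient in DNA damage repair.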

[9] = NCI Yeast Anticancer Drug Screen. Data for the CLN2oe strain (AID 163);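 also: 0% = growth of vehicle-only control cultures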; settings: S. cerevisiae CLN2oe strain, stronger effect = higher value
How it was run: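 First, the altered yeast strain was treated with each compound; second, its growth was measured; finally, inhibition was derived by comparison with vehicle controls.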

[10] = NCI Yeast Anticancer Drug Screen. Data for the cln2 rad14 strain (AID 165);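 also: 0% = growth equal to vehicle treated cultures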; settings: S. cerevisiae cln2 rad14 strain, stronger effect = higher value
How it was run: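 Test compounds were added to cln2 rad14 yeast cultures; inhibition of growth was then determined by comparison with vehicle treatment.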

[11] = NCI Yeast Anticancer Drug Screen. Data for the bub3 strain (AID 167); settings: S. cerevisiae bub3 mutant strain, stronger effect = higher value
How it was run: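 Growth of a checkpoint-deficient yeast mutant is measured after compound exposure. Values represent inhibition relative to vehicle.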

[12] = NCI Yeast Anticancer Drug Screen. Data for the wt2 strain (AID 169);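 also: 0% = growth of vehicle-treated yeast cultures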; settings: S. cerevisiae wt2 strain growth inhibition, stronger effect = higher value
How it was run: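 The panel's yeast strains carry defined changes in DNA repair or cell cycle genes. Each strain is grown with compound, and growth loss is scored relative to vehicle.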

[13] = NCI Yeast Anticancer Drug Screen. Data for the mlh1 strain (AID 171);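 also: 0% = growth of vehicle-treated control cultures of the same strain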; settings: S. cerevisiae mlh1 strain growth inhibition, stronger effect = higher value
How it was run: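 Inhibition values reflect reduced yeast growth in the presence of compound, referenced to vehicle controls, using a strain chosen for its alteration in DNA repair or cell cycle control.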

[14] = NCI Yeast Anticancer Drug Screen. Data for the sgs1 strain (AID 173);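 also: 0% = growth of vehicle-only control cultures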; settings: S. cerevisiae sgs1 mutant, stronger effect = higher value
How it was run: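 Vehicle-treated cultures served as reference for growth inhibition of a yeast strain altered in DNA damage repair or cell cycle control after compound exposure.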

[15] = NCI Yeast Anticancer Drug Screen. Data for the mlh1 rad18 strain (AID 175); settings: S. cerevisiae mlh1 rad18 strain growth inhibition, stronger effect = higher value
How it was run: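 Inhibition values reflect reduced growth of mutant yeast versus vehicle-treated controls following compound exposure; the mutations affect DNA damage repair.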

[16] = NCI Yeast Anticancer Drug Screen. Data for the rad18 strain (AID 177); settings: S. cerevisiae rad18 mutant growth inhibition, stronger effect = higher value
How it was run: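 Steps: expose repair-mutant yeast to compound; measure growth; express as inhibition relative to vehicle control.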

[17] = at 5.0 µM (retest, dose inferred, filed as 0.5)
[18] = at 50.0 µM (retest, dose inferred, filed as 5.0)

Measured: growth inhibition

CC(=O)O/N=C1C=C/C(=C(/C#N)c2ccccc2)C=C/1C
inactive: [1]; at 1.2 µM 6% | [1]; at 3.7 µM 15% | [1]; at 11.0 µM 63% | [2]; at 1.2 µM 3% | [2]; at 3.7 µM 5% | [2]; at 11.0 µM 24% | [3]; at 1.2 µM 43% | [4]; at 1.2 µM 2% | [4]; at 3.7 µM 6% | [5]; at 1.2 µM 5% | [5]; at 3.7 µM 10% | [5]; [17] 41% | [5]; at 11.0 µM 37% | [6]; at 1.2 µM -1% | [6]; at 3.7 µM 4% | [6]; [17] 16% | [6]; at 11.0 µM 19% | [7]; at 1.2 µM 1% | [7]; at 3.7 µM 7% | [7]; at 11.0 µM 25% | [9]; at 1.2 µM -6% | [9]; at 3.7 µM 0% | [9]; at 11.0 µM 16% | [10]; [17] 4% | [11]; at 1.2 µM -8% | [11]; at 3.7 µM -11% | [11]; [17] 0% | [11]; at 11.0 µM 4% | [12]; at 1.2 µM 2% | [12]; at 3.7 µM 7% | [12]; at 11.0 µM 65% | [13]; at 1.2 µM 3% | [13]; at 3.7 µM 8% | [13]; at 11.0 µM 53% | [14]; at 1.2 µM 21% | [14]; at 3.7 µM 54% | [15]; [17] 49% | [16]; at 1.2 µM 12% | [16]; at 3.7 µM 26% | [16]; at 11.0 µM 56%
active: [1]; at 33.0 µM 99% | [1]; at 100.0 µM 96% | [2]; at 33.0 µM 99% | [2]; at 100.0 µM 97% | [3]; at 3.7 µM 81% | [3]; at 11.0 µM 95% | [3]; at 33.0 µM 97% | [3]; at 100.0 µM 94% | [4]; at 11.0 µM 75% | [4]; at 33.0 µM 99% | [4]; at 100.0 µM 96% | [5]; at 33.0 µM 98% | [5]; [18] 98% | [5]; at 50.0 µM 99.5% | [5]; at 100.0 µM 94% | [6]; at 33.0 µM 99% | [6]; [18] 98% | [6]; at 50.0 µM 99.5% | [6]; at 100.0 µM 96% | [7]; at 33.0 µM 99% | [7]; at 100.0 µM 96% | [8]; [17] 77% | [8]; [18] 99% | [8]; at 50.0 µM 99.2% | [9]; at 33.0 µM 99% | [9]; at 100.0 µM 96% | [10]; [18] 98% | [10]; at 50.0 µM 99% | [11]; at 33.0 µM 99% | [11]; [18] 99% | [11]; at 50.0 µM 99.5% | [11]; at 100.0 µM 91% | [12]; at 33.0 µM 99% | [12]; at 100.0 µM 96% | [13]; at 33.0 µM 99% | [13]; at 100.0 µM 95% | [14]; at 11.0 µM 94% | [14]; at 33.0 µM 99% | [14]; at 100.0 µM 95% | [15]; [18] 98% | [15]; at 50.0 µM 98.8% | [16]; at 33.0 µM 99% | [16]; at 100.0 µM 95%

O=C1C(=O)c2cccc([N+](=O)[O-])c2-c2ccccc21
inactive: [1]; at 1.2 µM 6% | [1]; at 3.7 µM -4% | [1]; at 11.0 µM 37% | [2]; at 1.2 µM 2% | [2]; at 3.7 µM 20% | [2]; at 11.0 µM 18% | [3]; at 1.2 µM -2% | [3]; at 3.7 µM -14% | [3]; at 11.0 µM 24% | [4]; at 1.2 µM 2% | [4]; at 3.7 µM -2% | [4]; at 11.0 µM 6% | [5]; at 1.2 µM -78% | [5]; at 3.7 µM -4% | [5]; [17] 19% | [5]; at 11.0 µM 55% | [6]; at 1.2 µM 5% | [6]; at 3.7 µM 9% | [6]; [17] 31% | [6]; at 11.0 µM 10% | [7]; at 1.2 µM 11% | [7]; at 3.7 µM 20% | [7]; at 11.0 µM 62% | [8]; [17] 31% | [9]; at 1.2 µM -6% | [9]; at 3.7 µM -5% | [9]; at 11.0 µM -1% | [10]; [17] 1% | [11]; at 1.2 µM 32% | [11]; at 3.7 µM 35% | [11]; [17] 53% | [11]; at 11.0 µM 47% | [12]; at 1.2 µM 30% | [12]; at 3.7 µM 47% | [12]; at 11.0 µM 66% | [13]; at 1.2 µM -3% | [13]; at 3.7 µM -1% | [13]; at 11.0 µM 3% | [14]; at 1.2 µM 16% | [14]; at 3.7 µM 11% | [14]; at 11.0 µM 35% | [15]; [17] 37% | [16]; at 1.2 µM 1% | [16]; at 3.7 µM 6% | [16]; at 11.0 µM 15%
active: [1]; at 33.0 µM 99% | [1]; at 100.0 µM 97% | [2]; at 33.0 µM 100% | [2]; at 100.0 µM 98% | [3]; at 33.0 µM 99% | [3]; at 100.0 µM 98% | [4]; at 33.0 µM 99% | [4]; at 100.0 µM 98% | [5]; at 33.0 µM 99% | [5]; [18] 98% | [5]; at 50.0 µM 98.5% | [5]; at 100.0 µM 96% | [6]; at 33.0 µM 99% | [6]; [18] 99% | [6]; at 50.0 µM 99.2% | [6]; at 100.0 µM 97% | [7]; at 33.0 µM 99% | [7]; at 100.0 µM 98% | [8]; [18] 99% | [8]; at 50.0 µM 98.9% | [9]; at 33.0 µM 99% | [9]; at 100.0 µM 98% | [10]; [18] 98% | [10]; at 50.0 µM 97.8% | [11]; at 33.0 µM 99% | [11]; [18] 98% | [11]; at 50.0 µM 98.8% | [11]; at 100.0 µM 99% | [12]; at 33.0 µM 99% | [12]; at 100.0 µM 98% | [13]; at 33.0 µM 99% | [13]; at 100.0 µM 98% | [14]; at 33.0 µM 99% | [14]; at 100.0 µM 96% | [15]; [18] 98% | [15]; at 50.0 µM 98.8% | [16]; at 33.0 µM 99% | [16]; at 100.0 µM 98%
